# Screen size: about 310,000 compounds; about 14,000 (4.5%) showed an effect of 50% or more. The effect is printed as a negative number. The entries come from a sample that favours strong results as a whole.
# Biological target: human ether-à-go-go-related gene (hERG) potassium channel (human, UniProt Q12809)
# Assay: primary screen, population patch clamp on CHO cells stably expressing hERG; higher = less effect of the substance
# 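Also: peak tail current of the secondary pulse compared with the same well before compound.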
# Chain of human ether-à-go-go-related gene (hERG) potassium channel (Q12809 whole entry, looked up): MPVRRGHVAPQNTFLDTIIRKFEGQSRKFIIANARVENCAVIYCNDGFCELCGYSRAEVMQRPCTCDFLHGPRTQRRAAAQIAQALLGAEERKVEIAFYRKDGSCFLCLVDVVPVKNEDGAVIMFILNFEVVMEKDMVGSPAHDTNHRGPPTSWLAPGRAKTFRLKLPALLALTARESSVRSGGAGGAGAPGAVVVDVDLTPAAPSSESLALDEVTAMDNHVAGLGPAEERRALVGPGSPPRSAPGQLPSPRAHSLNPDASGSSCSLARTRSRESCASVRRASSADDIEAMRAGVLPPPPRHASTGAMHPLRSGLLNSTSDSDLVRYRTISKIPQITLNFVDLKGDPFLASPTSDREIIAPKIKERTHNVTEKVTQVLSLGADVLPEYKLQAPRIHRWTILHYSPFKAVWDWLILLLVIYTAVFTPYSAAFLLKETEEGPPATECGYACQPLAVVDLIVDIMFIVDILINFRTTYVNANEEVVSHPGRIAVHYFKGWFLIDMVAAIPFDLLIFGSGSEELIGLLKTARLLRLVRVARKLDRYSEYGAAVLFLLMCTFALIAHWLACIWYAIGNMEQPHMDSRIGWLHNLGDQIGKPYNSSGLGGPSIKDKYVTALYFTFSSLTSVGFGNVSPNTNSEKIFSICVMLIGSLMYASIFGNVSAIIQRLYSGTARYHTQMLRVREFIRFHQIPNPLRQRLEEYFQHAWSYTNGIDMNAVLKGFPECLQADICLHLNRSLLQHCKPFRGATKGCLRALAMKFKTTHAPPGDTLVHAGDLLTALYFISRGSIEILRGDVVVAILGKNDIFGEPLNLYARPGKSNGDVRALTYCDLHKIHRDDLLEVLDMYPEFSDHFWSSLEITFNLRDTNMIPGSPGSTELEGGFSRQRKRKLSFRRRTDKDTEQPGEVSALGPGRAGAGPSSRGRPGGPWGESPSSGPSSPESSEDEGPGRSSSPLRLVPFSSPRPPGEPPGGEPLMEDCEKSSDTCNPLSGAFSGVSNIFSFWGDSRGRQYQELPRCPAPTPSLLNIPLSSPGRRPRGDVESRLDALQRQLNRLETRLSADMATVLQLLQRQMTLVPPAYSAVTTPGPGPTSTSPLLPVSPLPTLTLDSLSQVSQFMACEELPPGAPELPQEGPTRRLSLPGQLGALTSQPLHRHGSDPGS
row,SMILES,"hERG current change (%, negative = inhibition) at 10uM [%]"
1,COc1ccc(C(=O)NC2CC2)cc1OC1CCN(Cc2cnn(C)c2)CC1,-32.7
2,C/C(CC(=O)Nc1ccccc1Cl)=N\NC(=O)C(=O)NCCO,6.65
3,Cc1cccc(CN2C(=O)/C(=C\c3ccc(C(=O)NCCCN4CCN(C)CC4)cc3)Oc3ccccc32)c1,-4.13
4,CCN(C(=O)Cn1nc(C)c([N+](=O)[O-])c1C)C1CCS(=O)(=O)C1 (centres unmarked),24.1
5,CCN(c1ccccc1)S(=O)(=O)c1ccc(C(=O)Nc2ccncc2)cc1,-68.7
6,CC(C)C(=O)Nc1cccc(C(=O)Nc2ccc(S(=O)(=O)Nc3nccs3)cc2)c1,8.32
7,Cc1cc(C)nc(SCC(=O)NN)n1,21.1
8,O=C(CN1CCN(S(=O)(=O)N2CCCCCC2)CC1)Nc1cc(Cl)ccc1Cl,7.48
9,Cc1cc(C(=O)O[C@H]2[C@H](Cc3ccccc3)NS(=O)(=O)[C@H]3C[C@@H]4C=C[C@]23O4)ccc1[N+](=O)[O-],-1.67
10,CCn1cc(C(=O)NC(=S)Nc2ccccc2Br)cn1,3.21
11,COc1cc(C(=O)N2CCC(N3CCCCCC3)CC2)cc(OC)c1OC.O=C(O)C(=O)O,-2.57
12,CCCCN(C)CCn1c(=S)[nH]c2cc(OCC)c(OCC)cc2c1=O,-55.8
13,CCOc1ccccc1CN1C(=O)NC2(CCCCCC2)C1=O,9.32
14,CCOC(=O)N1CCN(S(=O)(=O)c2cc(-c3nn4c(C)nnc4c4ccccc34)ccc2C)CC1,-29
15,CC(=O)N1CCN(C(=O)COC(=O)COc2ccc(C#N)cc2)CC1,4.54
16,COc1ccc(C=C(C#N)C#N)c(CSc2ccccn2)c1,1.19
17,Cc1cc(N2CCN(C(=O)c3ccco3)CC2)nc(-c2ccccc2)n1,-65.4
18,COc1ccc(S(=O)(=O)Nc2ccccc2-c2nnn(CC(=O)Nc3ccccc3OC)n2)cc1,5.49
19,Cc1cc(Cl)ccc1OCC(O)CNCCc1ccc(S(N)(=O)=O)cc1 (centres unmarked),-67.6

row,SMILES,"hERG current change (%, negative = inhibition) at 10uM [%]"
1,CC12CCC3c4ccc(O)cc4CCC3C1CC(O)C2O (centres unmarked),19.5
2,O=C(N/N=C/c1cccnc1)c1cccc(Br)c1,10.4
3,CC(=O)Nc1ccc(S(=O)(=O)NNC(=S)NCc2ccco2)cc1,12.1
4,O=[N+]([O-])c1ccc(Cl)cc1,10.9
5,CCOC(=O)C1C(=O)NC(C)C1c1ccccc1 (centres unmarked),-4.44
6,O=C(Nc1nccs1)C1CCCN(S(=O)(=O)c2cccc3cccnc23)C1 (centres unmarked),-3.72
7,CCCCN(C)C(=O)c1cc2c(Cl)nc3ccccc3c2s1,-4.12
8,COc1ccc(NC(=O)CSc2nnc(C3CCCCC3)n2N)cc1OC,21.9
9,CCN(CC)CCCN(C(=O)Cn1nnc(-c2ccc(OC)c(OC)c2)n1)C(C(=O)NC(C)(C)C)c1ccc(F)cc1 (centres unmarked),-74.5
10,COc1ccc(CN2CCN(C(=O)CC(C)C)CC2)cc1Br,-4.54
11,COc1ccc(C2SCCN2C(=O)c2ccc([N+](=O)[O-])cc2)cc1 (centres unmarked),-70
12,COc1cc(OC)cc(-c2c(-c3ccc(F)cc3)c3cc(-c4ccc5cc[nH]c5c4)ccc3n2C)c1,14.2
13,CC(C)CN1CCN(Cc2cccn2-c2ccc(Cl)cn2)CC1CCO (centres unmarked),-64.6
14,C=CCSc1nc2c(c(-c3ccsc3)c1C#N)CN(C)CC2,-65.2
15,O=C(COc1cccc(Br)c1)Nc1ccc(N2CCOCC2)cc1N1CCOCC1,-50.6
16,O=C(c1ccco1)N1CCc2ccccc21,-3.68
17,Cc1ccc(S(=O)(=O)/N=C2\C=C(Nc3cccc(C(=O)O)c3)C(=O)c3ccccc32)c(C)c1,27.9
18,O=C(COC(=O)CCCN1C(=O)c2cccc3cccc(c23)C1=O)Nc1ccc(Cl)cc1,3.07
19,CCOc1cc(C(=O)Nc2ccc(S(=O)(=O)Nc3cc(C)on3)cc2)cc(OCC)c1OCC,-0.904

row,SMILES,"hERG current change (%, negative = inhibition) at 10uM [%]"
1,COc1ccc(NC(=O)CN(C)S(=O)(=O)c2cccc3nsnc23)cc1OC,-10.3
2,CC1CCN(S(=O)(=O)c2ccc3c(c2)N(CC(=O)NCCCN2CCCC(C)C2)C(=O)CO3)CC1 (centres unmarked),-8.35
3,OCC1(Cc2ccccc2)CCN(Cc2cnn(-c3ccccc3F)c2)CC1,-41.9
4,CCCN(CCC)CCCNC(=O)c1cn(-c2ccc(OC)cc2)c(=O)c2ccccc12,-48
5,CCn1cc(C(=O)NCCc2ccccc2)c(=O)c2cc(S(=O)(=O)N3CCCC3)ccc21,1.7
6,O=C1CCc2cc(S(=O)(=O)N3CCC(C(=O)NCc4ccccc4Cl)CC3)ccc2N1,4.83
7,COc1cc([N+](=O)[O-])ccc1NC(=O)CN(C)C,-15.9
8,CSc1ccccc1NC(=O)CN(C)C(C)C(=O)Nc1ccc(C#N)cc1 (centres unmarked),-63.1
9,CC(C)CNc1nc(Oc2ccc(=O)[nH]n2)nc(N2CCOCC2)n1,7.99
10,COc1ccc(C2(C)NC(=O)N(CC(=O)Nc3ccc(S(=O)(=O)N4CCCC4)cc3)C2=O)cc1 (centres unmarked),-2.91
11,CCc1ccc(NC(=S)N(CCCN2CCN(C)CC2)Cc2cccs2)cc1,-62.5
12,CN1C(CC(O)c2ccccc2)CCCC1CC(O)c1ccccc1.Cl (centres unmarked),-67.8
13,CN(C)CCNC(=S)Nc1cccc(Cl)c1,-27
14,O=C(CNC(=O)c1ccc(S(=O)(=O)N2CCCC2)cc1)N/N=C/c1ccc(Cl)cc1Cl,-3.34
15,CCOc1cccc(OCCOCCNC(C)(C)C)c1.O=C(O)C(=O)O,3.71
16,Cc1ccc(NC(=O)CSc2nnc(-c3ccco3)c(-c3ccco3)n2)cc1,-64.9
17,OC(CNC1CCCCC1)C(F)(F)F (centres unmarked),-2.73
18,CC(C)=CC(=O)OCC(=O)Nc1cc([N+](=O)[O-])ccc1F,0.461
